Source: PubChem BioAssay (National Center for Advancing Translational Sciences (NCATS))
In the library only some 0.54% were active in any assay of this set; here they are far more common.
Vif-A3G inh: qHTS for Inhibitors of Vif-A3G Interactions: qHTS. AID 602310, 2012. Potency, µM (doses to about 46.1 µM), without a hit: at the highest dose activity, negative = active, hits mostly inhibitors. DNA dC->dU-editing enzyme APOBEC-3G (Homo sapiens), Q9HC16. HeLa A3G-eYFP + Vif (tagged APOBEC3G with the HIV-1 protein that degrades it), YFP fluorescence, overnight. actives 0.076% (n = 410,000); note: potency is the fitted concentration of half-maximal effect; % is set by controls: 0 for no effect and ±100 for the full control effect; nearly all actives have a fitted effect of over 60% in size
Target sequence (Q9HC16 whole entry, looked up): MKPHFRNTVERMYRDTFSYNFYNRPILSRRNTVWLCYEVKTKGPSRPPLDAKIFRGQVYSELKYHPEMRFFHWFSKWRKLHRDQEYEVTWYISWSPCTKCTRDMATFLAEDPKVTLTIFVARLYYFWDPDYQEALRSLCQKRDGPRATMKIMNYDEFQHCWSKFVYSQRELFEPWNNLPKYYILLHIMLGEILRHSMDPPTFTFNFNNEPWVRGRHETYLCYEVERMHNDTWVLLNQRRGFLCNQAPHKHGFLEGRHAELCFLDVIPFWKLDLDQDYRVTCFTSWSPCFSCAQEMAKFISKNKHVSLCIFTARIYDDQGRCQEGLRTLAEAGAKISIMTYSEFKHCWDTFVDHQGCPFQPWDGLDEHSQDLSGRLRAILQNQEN
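HeLa cells stably expressing Vif and C-terminally eYFP-tagged A3G, seeded overnight at 37 deg C, then exposed to compound by pintool overnight at 37 deg C. Rise in yellow fluorescence (Ex 488/Em 500-530, Acumen) marks blocked Vif-driven A3G degradation.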
TRPML1 agonist: qHTS for Agonists of the Human Mucolipin Transient Receptor Potential 1 (TRPML1); actives 0.12% (n = 410,000); activation, % (test concentration not listed); Mucolipin-1 (Homo sapiens), Q9GZU1; AID 624414, 2012; TRPML1-expressing cells, Ca2+ dye fluorescence, FDSS; in the data active = activation above about 50%; inconclusive = mostly about 30% to 49%; note: 0% is about no effect
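Calcium fluorescence on an FDSS kinetic reader gave the read-out. Tet-induced TRPML1-DL cells were plated overnight, dye-loaded (Ca8 with quencher, 45-90 min, room temperature, dark), then read 110 s after compound addition, and again 110 s after 4uM final 54-4 (EC80).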
Vif-APOBEC3F blk: qHTS for Inhibitors of Vif-A3F Interactions: qHTS; HeLa A3F-eYFP + Vif (tagged APOBEC3F with the HIV-1 protein that degrades it), YFP fluorescence increase; Potency, µM (top dose mostly 46.1 µM), without a hit: at the top dose activity, negative = active; actives 0.2% (n = 390,000); note: potency is the fitted concentration of half-maximal effect; % of control where 0% means no effect; nearly all actives have a fitted effect of over 65% in size
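HeLa cells stably expressing A3F-eYFP plus Vif, plated and incubated overnight at 37 deg C, then exposed to compounds overnight at 37 deg C. Blocked degradation read as raised yellow fluorescence (Ex 488/Em 500-530).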
A-T KAP1 phos: qHTS Assay for Identifying a Potential Treatment of Ataxia-Telangiectasia. F2112 A-T fibroblasts, KAP-1 phosphorylation AlphaLISA; neocarzinostatin DNA damage 30 min before lysis. Potency, µM (doses to about 57.5 µM), inactives show at the highest dose activation, most hits filed as activators. actives 0.19% (n = 320,000); note: potency is the fitted concentration of half-maximal effect; % of control where 0% means no effect; nearly all actives have a fitted effect of over 45% in size
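hTERT-immortalized A-T patient fibroblasts (F2112), 500 cells/well in OPTI-MEM, 1% FBS, got compounds for 60 min, then NCS for 30 min at 37C. Lysates were then assayed for phospho-KAP-1 by AlphaLISA (anti-pKAP1 donor, anti-KAP1 acceptor beads), 6 hr at 25C.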
TRPML1 blocker: qHTS for Inhibitors of the Human Mucolipin Transient Receptor Potential 1 (TRPML1) | Mucolipin-1 (Homo sapiens), Q9GZU1 | TRPML1-inducible cells, Ca2+ dye fluorescence, FDSS; active compounds read low; inhibition of EC80 agonist-evoked calcium signal | activity change, negative = inhibition, % (concentration not given with the values) | actives 0.02% (n = 390,000); in the data active = activity change below about -50%; inconclusive = between about -30% and that limit;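 note: stimulus is agonist 54-4 at its EC80 concentration; % is set by controls: 0 for no effect and ±100 for the full control effect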
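Calcium fluorescence in TRPML1-DL cells induced overnight with Tet: a 110 s read after compound pin addition, then a 110 s antagonist read after challenge with 54-4 at 4 uM final (EC80).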
Active calls of the source: *; i = inactive; u = inconclusive; x = not tested or not shown; ! = not active in a repeat. Unless noted, calls come from the whole dose curve; as a rule, active = well fitted curve in the direction sought with a large enough effect; inconclusive = small, poorly fitted or top-dose-only effect, or another doubt; inactive = no such curve, though single readings can be large; an effect the other way counts as inactive or inconclusive.

SMILES | Vif-A3G inh | TRPML1 agonist | Vif-APOBEC3F blk | A-T KAP1 phos | TRPML1 blocker
COc1ccccc1CNC(=O)c1cc2cccc3c2n1CC(C)S3 (configuration not stated) | -11.5% | 3.0 | -14.2% | x | 2.6
COc1ccccc1CNc1nc2ccc(C)cc2n2nnnc12 | -2.9% | 1.1 | 12.6µM* | x | 5.5
CC(SCC(=O)Nc1ccccc1)c1nc2ccccc2c(=O)[nH]1 (configuration not stated) | 1.0% | -0.4 | 1.4% | 3.4% | 1.0
CCOc1ccc(-c2cc(C(=O)NCc3ccccc3Cl)c3ccccc3n2)cc1 | -1.3% | -0.2 | 3.7% | x | -4.5
COc1cc(OC)c(OC)cc1CNc1sc2c(c1C(=O)Nc1ccccc1OC)CCC2 | u | -0.4 | -2.4% | x | -18.0
CCCOc1ccc(C(=O)CCC(=O)OCC(=O)Nc2ccc(OCC)cc2)cc1 | x | x | x | 14.1µM* | x
CCCCN(C)CC(O)Cn1cc(/C=C/C(=O)c2cccs2)c2ccccc21 (configuration not stated) | u | 15.7 | 28.2µM* | 11.7% | 17.6
CCOc1ccc(NC(=O)N2CCN(C(=O)c3nsc4ccccc34)CC2)cc1 | 4.9% | 2.2 | 2.2% | x | -15.0
CCN(CC)CCN(C)c1ccc(/C=C/c2ccnc3ccccc23)cc1 | -12.9% | 12.4 | x | x | x
COCCN1CCc2nc(SCC(=O)Nc3ccc(C)c(Cl)c3)[nH]c(=O)c2C1 | 2.2% | -1.1 | -5.6% | x | 12.6
CC(C)(C)c1ccc(S(=O)(=O)N2CCN(C3CCCC3)CC2)cc1 | 3.6% | -0.3 | -0.5% | 2.2% | 1.5
CCOC(=O)c1c(NC(=O)OC)sc2c1CCC2 | -4.2% | 1.0 | 6.3% | 3.6% | -16.6
CN(C)S(=O)(=O)N(CC(=O)NCCSCc1cccc(Cl)c1)c1ccccc1 | 2.3% | 1.1 | -7.2% | x | 10.5
O=S(=O)(NCCc1cn(S(=O)(=O)c2ccccc2)c2ccccc12)c1ccccc1 | -1.3% | 1.1 | x | x | -5.0
Clc1ccc(NNc2ccnc3cc(Cl)ccc23)cc1 | 2.4% | 0.0 | 0.3% | 0.2% | 3.0
CCCc1cc(N2CCN(c3ccccc3F)CC2)n2cnnc2n1 | -2.9% | -0.3 | 0.4% | x | 4.5
Nc1c(C(=O)O)sc2nc3c(cc12)CCCC3 | 2.9% | -0.3 | 1.5% | 1.1% | -3.6
O=C1c2oc3ccc(F)cc3c(=O)c2C(c2cccc([N+](=O)[O-])c2)N1CCCN1CCOCC1 (configuration not stated) | -1.1% | -0.4 | -8.4% | x | 11.0
CCNc1ccc2noc3c2c1C(=O)c1ccccc1-3 | -4.4% | 62.8* | u | 3.6% | 4.2
Nc1ccc2nc3c(=O)n(C4CCCCC4)c(=O)[nH]c3nc2c1 | u | 80.0* | 12.6µM* | 0.0% | -10.1
Cc1cccc(N2CCN(C(=O)c3cccn3-c3nnc(N4CCCCC4)s3)CC2)c1C | 1.2% | 3.4 | 7.6% | x | 1.7
CCSC1=N/C(=C\C=C2/Oc3ccccc3N2CC)C(=O)S1 | 7.08µM* | 6.4 | 6.31µM* | -5.6% | -8.5
COc1ccc2[nH]c(C(=O)N/N=C/c3ccc(OC)c(O)c3)cc2c1 | 2.51µM* | 0.7 | 0.7% | -10.3% | 29.0
Cc1nn(-c2ccccc2)c(C)c1/C=N/n1c(-c2ccccc2Br)n[nH]c1=S | -3.0% | 2.9 | 6.9% | 3.8% | -69.2*
CCCC(=O)Nc1cccc(-c2cn3c(C)csc3n2)c1 | 2.7% | -0.2 | -8.2% | x | -1.3
SMILES | Vif-A3G inh | TRPML1 agonist | Vif-APOBEC3F blk | A-T KAP1 phos | TRPML1 blocker
COc1ccc(CNC(=O)c2ccc3c(c2)CCN3S(=O)(=O)c2ccc(C)cc2)cc1 | 1.6% | 0.3 | 0.1% | x | -7.3
Cc1nn(CCC(=O)NCc2cccc(Br)c2)c(=O)c2nn(-c3ccccc3)c(C)c12 | 1.0% | 0.5 | 5.6% | x | 3.1
CCOC(=O)c1c(CSc2ccccc2)n(C)c2cc(Br)c(O)c(CN(C)C)c12 | 2.9% | 0.9 | 0.0% | -0.3% | 9.1
N#C/C(=C/c1ccc(N2CCCCC2)o1)C(=O)Nc1ccc2ccccc2c1 | 8.9% | 51.1* | -6.2% | -2.9% | 1.2
CC(OC(=O)/C(C#N)=C/c1ccc(N(C)C)cc1)C(=O)N(C)Cc1ccccc1 (configuration not stated) | u | u | 22.4µM* | 6.6% | -12.9
OCC1OC(Oc2c[nH]c3ccccc23)C(O)C(O)C1O (configuration not stated) | -5.4% | -0.1 | 10.2% | 28.2µM* | -2.0
COc1ccc(CNC(=O)CCC2N=C3c4ccccc4N=C(SCc4cccc(F)c4)N3C2=O)cc1 (configuration not stated) | -5.3% | 0.3 | 0.1% | x | -23.3
N#C/C(=C/c1ccc(N2CCCCC2)o1)C(=O)Nc1ccc(Cl)cc1 | -2.4% | 60.8* | -490.7% | 2.6% | -11.4
O=C(CNc1ccc(F)cc1)N/N=C/C1CC=CCC1 (configuration not stated) | -2.0% | 0.2 | 3.2% | -1.8% | -10.8
Cc1c2ccccc2nc2c(F)c(NC(C)C)c(F)c(F)c12 | u | 13.8 | 12.6µM* | 23.5% | -2.7
CC1CCCC(C)N1C(=O)CSc1nnc(C2CCCCC2)o1 (configuration not stated) | 4.1% | -0.3 | -0.9% | 31.6µM* | -1.5
O=C(c1cc(Cl)cc(Cl)c1)N1CCC(=O)N([C@H](COCc2ccccc2)Cc2ccccc2)CC1 | x | -0.1 | x | x | x
Cc1nc(N2CCN(c3ccccn3)CC2)c2c(C)c(C(=O)Nc3ccc(Br)cc3C)sc2n1 | -5.3% | 55.5* | -18.3% | 4.0% | 1.3
C(=C\c1ccnc2ccccc12)/c1ccc(-[n+]2cc[n+](-c3ccc(/C=C/c4ccnc5ccccc45)cc3)cc2)cc1 | 0.1% | 9.8 | x | x | x
CCN(CC)c1ccc2cc(C(C)=O)c(=O)oc2c1 | -1.4% | 71.9* | -4.4% | u | -0.4
COc1ccc(OC)c(NC(=O)C(Sc2ccccc2)c2ccccc2)c1 (configuration not stated) | 0.9% | 2.7 | 1.0% | 10.5% | -51.5*
COC1=C(N)C(=O)c2nc(-c3nc(C(=O)O)c(C)c(-c4ccc(OC)c(OC)c4O)c3N)ccc2C1=O | -28.0% | -0.3 | 1.8% | 0.708µM* | 0.4
CCN(CC)C(=O)Cn1c(=O)n(-c2ccccc2)c(=O)c2c3c(sc21)CCC3 | -0.4% | 0.7 | 11.2µM*! | -3.4% | -15.3
CCOC1=C/C(=C/c2c(N)n3nc(-c4ccccc4)sc3nc2=O)C=CC1=O | -16.1% | 1.3 | 8.91µM* | -1.9% | 3.7
O=C1Nc2ccccc2N(O)N1c1ccc(Cl)cc1 | 3.5% | -0.2 | -6.6% | -3.8% | -17.6
COc1ccc(/C=N/Nc2nn3cnnc3c3ccccc23)cc1 | -0.1% | -0.3 | 2.3% | 44.7µM* | 11.1
CC1CCc2c(sc3nc(-c4cc5cc(Br)ccc5oc4=O)[nH]c(=O)c23)C1 (configuration not stated) | 3.2% | 0.5 | -0.3% | x | 7.4
